Assay results from PubChem BioAssay AID1906 (The Scripps Research Institute Molecular Screening Center, 2009).
Screen size: about 300,000 compounds; about 1,500 (0.5%) were called active.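 The calls were made as follows: active = inhibition above the mean of all tested compounds plus 3 SD, set per screening campaign (cut at about 17% in these data); inactive = the rest.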 Only a selection was taken, and actives are over-represented in it overall.

system: cathepsin L1 (Fasciola hepatica); experiment: CTSL1 protease inhibition, fluke enzyme – biochemical, QFRET, fluorogenic peptide substrate, counter-screen for PFM18AAP inhibitor project, primary screen (AID 1906);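 also: 0% = plate median of test compound wells and 100% = 1 µM Z-Phe-Ala-diazomethylketone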; conditions: recombinant F. hepatica cathepsin L1, Z-Leu-Arg-MCA fluorescence; at 5.96 µM; active compounds read high

Row | SMILES | inhibition
1 | COc1ccc(Cl)cc1NC(=O)c1cccc(N2C(=O)C3CC=CCC3C2=O)c1 (stereo not given) | 0.1% (inactive)
2 | CCc1ccccc1NC(=O)CSc1nnc(CCNC(=O)OC(C)(C)C)o1 | -11.2% (inactive)
3 | CCSc1nsc(NC(=O)Nc2ccccc2OC)n1 | -2.36% (inactive)
4 | CC(OC(=O)CNC(=O)c1cccc(F)c1)C(=O)NC1CCCCC1C (stereo not given) | 46.5% (active)
5 | CC1CC(C)CN(CCC(=O)Nc2ccc3c(c2)CCC3)C1 (stereo not given) | 40.7% (active)
6 | O=C(O)CC1(CC(=O)Nc2cccc(C(F)(F)F)c2)CCCC1 | -5.07% (inactive)
7 | COc1ccc(CNC(=O)CCN2C(=O)c3ccccc3C2=O)cc1 | -1.89% (inactive)
8 | CC(=O)Nc1ccc(S(=O)(=O)N(C)CC(=O)NCCC2=CCCCC2)cc1 | -4.22% (inactive)
9 | O=C1c2cccnc2C(=O)N1Cc1cccs1 | 0.86% (inactive)
10 | CCCOC(=O)Cc1c(O)c2ccccc2[nH]c1=O | 46.3% (active)
11 | COC(=O)[C@H](C)NC(=O)Nc1ccc(OC(F)(F)F)cc1 | -1.87% (inactive)
12 | CCc1cccc(NC(=O)CCC(=O)O)c1 | -3% (inactive)
13 | CC(=O)c1ccc(NC(=O)Cn2c(=O)oc3ccccc32)cc1 | 5.59% (inactive)
14 | CCc1noc(C)c1C(=O)N1CCCC(N2CCN(c3ccc(F)cc3)CC2)C1 (stereo not given) | -0.72% (inactive)
15 | O=C1c2ccccc2-c2ncnc3c(N4CCOCC4)cc(N4CCOCC4)c1c23 | 3.65% (inactive)
16 | c1csc(CN2CCN(Cc3cccs3)C2c2cccs2)c1 | 17% (active)
17 | O=C(O)CSCC(=O)Nc1ccc(C(F)(F)F)cc1 | -1.45% (inactive)
18 | O=C(NCc1ccco1)/C(=C/c1ccco1)NC(=O)c1ccccc1 | 8.99% (inactive)
19 | N#Cc1c(N2CCCCC2)nc(N)c2c(N)nc(SCC(=O)O)cc12 | 1.83% (inactive)
20 | CCOC(=O)c1cc(NC(=O)c2cccnc2)ccn1 | -0.7% (inactive)
21 | CCCCC(=O)Nc1nnc(S(=O)(=O)N(C)Cc2ccco2)s1 | -1.17% (inactive)
22 | Cc1cccc(NC(=O)CSc2nnc(CCNC(=O)OC(C)(C)C)o2)c1C | -2.25% (inactive)
23 | COc1cc(C2C(N3C(=O)c4ccccc4C3=O)C(=O)N2c2ccc(C)c(C)c2)cc(OC)c1OC (stereo not given) | 3.07% (inactive)

Row | SMILES | inhibition
24 | CC(=O)N(CCCN(C)C)c1nc2ccc(C)cc2s1 | 2.99% (inactive)
25 | CCc1noc(C)c1C(=O)NNC(=O)c1ccc(F)cc1 | 18.8% (active)
26 | Cc1oc2c(c1C(=O)N1CCOCC1)C(=O)c1ccccc1C2=O | 18.4% (active)
27 | O=C(COC(=O)c1cc(S(=O)(=O)N2CCCCC2)ccc1Cl)NCc1ccco1 | -8.1% (inactive)
28 | Cc1ccc(C(=O)N2CCN(C(=O)N3CCOCC3)CC2)cc1 | 1.67% (inactive)
29 | CC(=O)NN1C(=O)c2ccccc2NC1c1ccccc1 (stereo not given) | 0.11% (inactive)
30 | CC(C)N(C(=O)c1ccc(-c2ccccc2F)cc1)C(C)C | -3.72% (inactive)
31 | C=CCNC(=O)CSc1nc2scc(-c3ccco3)c2c(=O)n1CC=C | 35.5% (active)
32 | COc1ccc(NC(=O)CN2C(=O)COc3ccc(S(=O)(=O)N4CCOCC4)cc32)cc1 | -1.53% (inactive)
33 | COc1ccc(CCNS(=O)(=O)c2cn(C)nc2C)cc1 | -5.7% (inactive)
34 | CCOc1cc(/C=C/c2nc3ccccc3c(=O)[nH]2)cc(Br)c1OC | 4.32% (inactive)
35 | COc1ccc(CN(C)C(=O)CC(c2ccccc2)c2ccccc2)cc1 | 2.03% (inactive)
36 | CC1CN/C(=C\C(=O)c2ccc(Br)cc2)C(=O)N1 (stereo not given) | 0.61% (inactive)
37 | CC1CCC(C(C)C)C(=O)/C1=C\c1ccc(NC(=O)CCC(=O)O)cc1 (stereo not given) | 2% (inactive)
38 | O=c1[nH]c(SCc2cccc(F)c2)nc2ccccc12 | -0.09% (inactive)
39 | COC(C[C@@H]1O[C@@H]1C(=O)[C@@H](C)OCc1ccccc1)OC | 9.96% (inactive)
40 | CS(=O)(=O)n1nc(-c2ccccc2)nc1NCc1ccco1 | 0.56% (inactive)
41 | Cc1cccc(NC(=O)CCN2CC(C)CC(C)C2)c1 (stereo not given) | -3.49% (inactive)
42 | COc1ccccc1CCNC(=O)CN1C(=O)NC2(CCCC2)C1=O | -1.76% (inactive)
43 | O=c1c([N+](=O)[O-])cccn1Cc1ccc(F)cc1Cl | -4.32% (inactive)
44 | Nc1c(Cl)cc(-c2csc(N3CCCC3c3nc4cc(Cl)c(Cl)cc4n3CCOCCO)n2)cc1Cl (stereo not given) | 1.62% (inactive)
45 | Cc1ccc(/C=C/C(=O)Nc2ccc([N+](=O)[O-])c(NC(=O)/C=C/c3ccc(C)o3)c2)o1 | 7.56% (inactive)
46 | O=C(Nc1nnc(CCc2ccccc2)s1)C1CCCO1 (stereo not given) | 18% (active)

Row | SMILES | inhibition
47 | CCc1ccccc1NC(=O)CSc1nnc([C@@H](NC(=O)OC(C)(C)C)C(C)CC)o1 (stereo not given in full) | 36.5% (active)
48 | CCC(C)N1CC(=O)N2Cc3[nH]c4ccccc4c3C[C@H]2C1=O (stereo not given in full) | 5.23% (inactive)
49 | CC(C)Nc1nc(N(c2ccccc2)c2ccccc2)nc(-n2ccnc2)n1 | -0.83% (inactive)
50 | O=C1CSC(=S)N1c1ccc(O)cc1 | 2.41% (inactive)
51 | Cc1cc(CNC(=O)C2CCC(=O)N(CCc3ccc(Cl)cc3)C2)no1 (stereo not given) | 1.95% (inactive)
52 | COc1ccc(C(C(=O)NC2CCCCC2)N(C(=O)c2snc(C(N)=O)c2N)c2ccccc2OC)cc1 (stereo not given) | -2.13% (inactive)
53 | Cc1ccccc1OCC(=O)Nc1nnc(S(=O)(=O)N2CCCC2)s1 | 3.28% (inactive)
54 | O=C(Cc1ccccc1Cl)N1CCOCC1 | -0.12% (inactive)
55 | CCOC(=O)c1c(-c2ccc(C)cc2)csc1/N=C(\C)C1=C(O)c2ccccc2C1=O | 1.32% (inactive)
56 | COc1ccc(F)cc1S(=O)(=O)NCC(c1ccc2c(c1)OCO2)N1CCN(C)CC1 (stereo not given) | 4.62% (inactive)
57 | O=c1[nH]c(/C=C/c2cccc(Br)c2)nc2ccccc12 | 49.9% (active)
58 | COc1cccc(OCc2nnc3n2N=C(c2ccccc2)C(CC(=O)O)S3)c1 (stereo not given) | -0.13% (inactive)
59 | CCCCn1c(N)c(N(CC(C)C)C(=O)CSc2ccc([N+](=O)[O-])cc2)c(=O)[nH]c1=O | 0.91% (inactive)
60 | CCOC(=O)C(C)n1cnc2scc(-c3ccc(C)c(C)c3)c2c1=O (stereo not given) | 3.75% (inactive)
61 | CC1=NNC(=O)C1CC(=O)N/N=C/c1ccncc1 (stereo not given) | 2.89% (inactive)
62 | C=CCSc1nsc(NC(=O)Nc2cccc(C(C)=O)c2)n1 | 3.26% (inactive)
63 | O=C(CN1C(=O)c2ccccc2C1=O)NCc1ccc(C(=O)O)cc1 | 10.4% (inactive)
64 | O=C(Cc1ccccc1)n1nc(-c2ccccc2)nc1NCc1ccco1 | 51.2% (active)
65 | CCC(C)NC(=O)c1cc(Cl)ccc1OC (stereo not given) | 0.5% (inactive)
66 | CC(=O)N1CCc2c(sc(NC(=O)CCS(=O)(=O)c3ccc(C)cc3)c2C(N)=O)C1 | -1.1% (inactive)
67 | Cc1ccc(C(=O)COC(=O)CCN2C(=O)C3C4CCC(C4)C3C2=O)cc1C (stereo not given) | 8.56% (inactive)
68 | COc1ccc(COC(=O)NC(C(=O)O)c2ccccc2)cc1 (stereo not given) | 0.08% (inactive)
69 | CN(CC(=O)Nc1cccc(F)c1)C(=O)C1CSC2(C)CCC(=O)N12 (stereo not given) | -4.97% (inactive)

Row | SMILES | inhibition
70 | COc1ccc(NC(=O)COC(=O)CNC(=O)C2CCCCC2)cc1 | 32.3% (active)
71 | Cc1ccc(N(NC(=O)C(C)(C)O)C(=O)c2ccccc2)cc1C | 1.52% (inactive)
72 | CCCCC(CC)CNCc1cccn1CCN1CCOCC1 (stereo not given) | -3.94% (inactive)
73 | COc1ccc(CNC(=O)CCn2cccc2)cc1 | 17.3% (active)
74 | Nc1c(N(CCO)C(=O)C2CCCCC2)c(=O)[nH]c(=O)n1Cc1ccccc1 | 23.6% (active)
75 | O=C(CSc1nc2ccccc2[nH]1)N/N=C/C=C\c1ccccc1[N+](=O)[O-] | 4.39% (inactive)
76 | Cc1ccc2oc(=O)c3cnn(CC(=O)N4CCCCCC4)c3c2c1 | -4.76% (inactive)
77 | Cc1cc([N+](=O)[O-])c(NC2CCCCC2)c([N+](=O)[O-])c1 | 5.19% (inactive)
78 | Cc1ccc(CNC(=O)Cn2cnc(S(=O)(=O)N3CCCCC3)c2)o1 | 17.4% (active)
79 | CNC(=O)c1c(NC(NC(=O)c2ccco2)C(=O)c2ccc(Cl)cc2)sc2c1CCCC2 (stereo not given) | 1.81% (inactive)
80 | Cc1cc2cc3c(N)[nH]nc3nc2cc1C | 0.69% (inactive)
81 | CCCC(O)(CCC)C(=O)NN(C(=O)CCl)c1cccc(C)c1 | 27.6% (active)
82 | Cn1nccc1NC(=O)Nc1ccc(OC(F)(F)F)cc1 | 19.4% (active)
83 | O=C(CCl)Nc1cccc(CP(=O)(c2ccccc2)c2ccccc2)c1 | 72% (active)
84 | C/C(=N\NC(=O)c1cccnc1)c1ccc(-c2ccccc2)cc1 | 2.6% (inactive)
85 | COc1ccc(C2=NS(=O)(=O)N(C)C(C(=O)NC(C)c3ccccc3)=C2)cc1 (stereo not given) | 11.2% (inactive)
86 | O=C(OCN1C(=O)c2ccccc2C1=O)/C(=C\c1ccco1)NC(=O)c1ccccc1 | 83.3% (active)
87 | CCn1c(SCC(=O)NC2=NCCS2)nnc1C(C)NC(=O)c1ccccc1F (stereo not given) | -7.21% (inactive)
88 | Cc1cc(C)cc(NC(=O)COc2coc(CN3CCN(c4ccccc4)CC3)cc2=O)c1 | -0.61% (inactive)
89 | CCOC(=O)c1sc(NC(=O)CCN2CCOCC2)c(C(=O)OCC)c1C | 4.35% (inactive)
90 | CC(C)C(=O)Nc1c(O)c2ccccc2[nH]c1=O | -1.29% (inactive)
